CF NFkB inh: inhibitors of PAF-induced NF-kB signaling, primary screen, cell-based, GFP fluorescence, uHTS; actives 0.86% (n = 360,000); KKLEB NF-kB-GFP reporter, GFP fluorescence overnight; inhibition, % at 5 µM; AID 588850, 2011;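 active means at least 50% inhibition at 5 µM, scaled per plate between neutral and stimulator controls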;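 further: PAF is a Pseudomonas aeruginosa culture filtrate used as stimulus; plate controls were PAF-stimulated DMSO wells for no effect and unstimulated DMSO wells for full effect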
CHOP inhibitor: inhibitors of CHOP promoter induction, primary screen, cell-based, unfolded protein response, luciferase reporter | CHO-K1 CHOP-promoter luciferase, tunicamycin-induced, 15-18 h | actives 3.8% (n = 220,000) | inhibition, % at 10 µM;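 active means compounds that reduced the stress-induced luciferase reporter signal by more than about 70% of percent inhibition, limit read from the data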;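 further: 0% = tunicamycin plus vehicle and 100% = wells without tunicamycin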
HIF-2a block: HIF-2a reporter inhibitors, primary screen, luminescence, 786-0 RCC cells; 786-0 RCC cells HIF-2a reporter, luciferase luminescence, overnight; inhibition, % at 18.8 µM; actives 0.72% (n = 360,000); AID 624352, 2012;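 active means inhibition of the luminescence signal of 40% or more relative to plate controls, in a single-dose primary screen at 18.75 µM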
MITF TRPM1 inh: inhibitors of MITF-dependent TRPM1 promoter reporter, primary screen, cell-based, SK-MEL-5, single point, luciferase; SK-MEL-5 TRPM1 promoter luciferase, 24 h; inhibition, % at 12.5 µM; actives 0.83% (n = 330,000); AID 488899, 2010;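 active means mean inhibition across replicates of 60% or more, whatever share of single replicates reaches that level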
Peg3 promoter: Peg3 promoter-driven luciferase inhibitors, primary screen, cell-based, HeLa, luciferase luminescence | AID 588405, 2011 | inhibition, % at 20 µM | actives 1.7% (n = 360,000) | HeLa PEG-Prom luciferase reporter, overnight;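 active means inhibition of at least 50% at 20 µM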
KKLEB tox: cytotoxicity in KKLEB CF airway cells, primary screen, cytotoxicity control for CF NF-kB inhibitor project, cell-based, uHTS, fluorescence assay plates; activity change (cytotoxicity), % at 5 µM; KKLEB CF airway cells viability, ATPlite luminescence, overnight; stronger effect = lower value; cells stimulated with P. aeruginosa culture filtrate; AID 602141, 2011; actives 0.36% (n = 360,000);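 active means corrected activity change at or below -50% at 5 µM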
* hit, by the source's call; . = no result shown. In the library only some 4.3% were active in any assay of this set; here they are far more common.

SMILES	CF NFkB inh	CHOP inhibitor	HIF-2a block	MITF TRPM1 inh	Peg3 promoter	KKLEB tox
NC(COCc1ccccc1)c1csc(Nc2ccccn2)n1 (stereo unspecified)	13	.	-31	.	-17	-6
Cc1ccccc1C(=O)N1CCC(C(=O)Nc2ccc(S(=O)(=O)N3C(C)CCCC3C)cc2)CC1 (stereo unspecified)	2	.	6	7	78*	-11
COc1ccc(C[C@H]2CN3C(=NC[C@@H]3Cc3ccccc3)N2CCNC(=O)c2ccc(C)c(Br)c2)cc1	27	-2	2	31	97*	-33
Cc1cc(C(=O)N/N=C/c2cc([N+](=O)[O-])ccc2O)c2ccccc2n1	5	71*	11	21	15	-12
Cc1ccc2[nH]c(=O)cc(C(=O)OCC(=O)c3ccccc3)c2c1	2	-19	18	7	1	4
Cc1cc2cc(CNC(=O)c3ccco3)ccc2n1C	12	10	4	.	-4	7
N#CC1=C(N)C(C#N)(C#N)C(c2cccnc2)C2CCCC=C12 (stereo unspecified)	.	-2	.	.	.	.
C/C(=N\NC(=O)C(=O)Nc1c(C)n(C)n(-c2ccccc2)c1=O)c1ccncc1	-4	1	15	7	6	11
CCCCC1=CC2=C(c3ccco3)C(=O)C(C)(OC(=O)c3ccc(OC)cc3)C(=O)C2=CN1CCCCO (stereo unspecified)	3	12	-12	-8	7	-9
O=C(CCl)N=c1sccn1Cc1cccc2ccccc12	91*	-191	25	53	34	-98*
CCOC(=O)c1cnn(-c2cc(C)nc3c(-c4ccc(Cl)cc4)c(C)nn23)c1N	.	84*	.	.	.	.
COC(=O)c1cccc(C(=O)N2CCCC(CCC(=O)N(C)CCc3ccccn3)C2)c1 (stereo unspecified)	7	.	9	1	15	-3
CC1OC2CC(=O)OC2C2=C1C(=O)c1c(O)cccc1C2=O (stereo unspecified)	91*	.	90*	.	103*	-83*
COc1ccc(-c2n(Cc3ccccc3)c3ccccc3[n+]2Cc2ccccc2)cc1	48	-2	19	80*	48	-32
Clc1ccc(-n2ncc3c(N4CCCC4)ncnc32)cc1	-21	78*	-37	10	10	-42
CC(C)Oc1cc2oc(=O)c3c(c2cc1Cl)CCC3	-6	82*	-4	-22	-34	1
CN1CCN(C(c2ccc(Br)cc2)c2cc(Cl)c3cccnc3c2O)CC1 (stereo unspecified)	41	.	50*	59	41	-9
O=C(CSc1ncnc2c1oc1ccccc12)Nc1nc2ccccc2s1	46	48	21	15	56*	-34
COc1cccc(CNC(=O)CCl)c1	-16	-2	11	-7	-3	-2
Cc1cc2cc(CCNC(=O)c3ccc(S(=O)(=O)N4CCOCC4)cc3)c(=O)[nH]c2cc1C	-11	71*	16	13	26	9
Cc1cccc(C)c1NC1=NC(=S)N(c2ccccc2)C12CCOC(C)(C)C2 (stereo unspecified)	-10	-17	21	4	2	-8
COc1ccc(CC(N)c2csc(NC(=O)Nc3cccc(C(F)(F)F)c3)n2)cc1 (stereo unspecified)	4	.	3	.	97*	-11
O=c1[nH]c(=S)[nH]c2c1C(c1ccc(F)cc1)OC(C1CCCCC1)C2 (stereo unspecified)	4	.	16	.	2	-17
COc1ccc(OCC(O)Cn2c(=N)n(Cc3ccccc3)c3ccccc32)cc1 (stereo unspecified)	5	56	3	30	46	-19
Nc1nn(-c2ccccc2Cl)cc1-c1nn[nH]n1	18	3	17	-6	22	-3

Compound activity as filed in PubChem BioAssay.
